# Test results: PubChem BioAssay (NCATS)
# Records with an inconclusive call do not appear. A call without a number means that no potency is given here. Active and inactive are the calls of the source. The call rests on the fitted dose curve; in most records, active means well fitted curve in the direction sought with a large enough effect; inconclusive means small, poorly fitted or top-dose-only effect, or another doubt; inactive means no such curve, though single readings can be large; an effect the other way counts as inactive or inconclusive.
# Target: ATP-dependent 6-phosphofructokinase (Trypanosoma brucei brucei) (UniProt O15648)
# Sequence (O15648 whole entry, looked up): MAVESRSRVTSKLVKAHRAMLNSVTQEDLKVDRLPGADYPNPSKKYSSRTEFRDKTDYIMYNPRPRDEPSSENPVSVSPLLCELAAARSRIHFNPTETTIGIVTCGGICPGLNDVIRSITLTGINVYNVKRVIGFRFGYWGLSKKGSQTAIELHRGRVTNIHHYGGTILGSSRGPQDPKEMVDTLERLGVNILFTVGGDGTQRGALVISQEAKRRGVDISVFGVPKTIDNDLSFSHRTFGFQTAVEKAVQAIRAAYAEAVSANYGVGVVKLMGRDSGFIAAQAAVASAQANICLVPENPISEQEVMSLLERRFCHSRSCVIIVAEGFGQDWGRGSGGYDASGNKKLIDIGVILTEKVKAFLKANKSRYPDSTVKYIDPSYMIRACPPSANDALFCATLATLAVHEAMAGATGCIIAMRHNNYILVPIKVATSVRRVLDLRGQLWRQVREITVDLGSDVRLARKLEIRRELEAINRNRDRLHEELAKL
# Test: qHTS Assay to Find Inhibitors of T. brucei phosphofructokinase: hit validation (AID 492961)
# Details: T. brucei PFK, ADP-Glo luminescence; series mostly up to 51.4 µM
# Summary of the method: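 Reaction: 0.1 M triethanolamine pH 8.0, 5 mM MgCl2, F6P 0.5 mM, ATP 0.1 mM, PFK 1.25 nM, 45 min RT. Read-out: ADP-Glo luminescence. Analysis: concentration-response fits, classed by r2 and efficacy.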
# Potency means the concentration at half of the fitted maximal effect.
row,Compound,Potency
1,Cn1nnc2c(C(N)=O)ncn2c1=O,inactive
2,CNC1CCCN(c2c(F)cc3c(=O)c(C(=O)O)cn(C4CC4)c3c2OC)C1 (centres undefined),inactive
3,CC[C@H](NC(C)C)[C@H](O)c1ccc(O)c2[nH]c(=O)ccc12,inactive
4,CC1=NN(c2ccccc2)C(=O)C1,inactive
5,CCOC(=O)c1ccc(C#Cc2ccc3c(c2)C(C)(C)CCS3)nc1,inactive
6,CCCN[C@H]1CCc2nc(N)sc2C1,inactive
7,COc1cccc(N(C)C(=S)Oc2ccc3c(c2)CCCC3)n1,inactive
8,NC(N)=NC(N)=NCCc1ccccc1,inactive
9,CN1CCN(c2c(F)cc3c(=O)c(C(=O)O)cn4c3c2OCN4C)CC1,inactive
10,CC(C)Cn1cnc2c(N)nc3ccccc3c21,inactive
11,C[C@]12C=CC(=O)C=C1CC[C@@H]1[C@@H]2C(=O)C[C@@]2(C)[C@H]1CC[C@]2(O)C(=O)CO,inactive
12,Nc1nc(N)nc(-c2cc(Cl)ccc2Cl)n1,inactive
13,Cc1cccc(Nc2ccncc2S(=O)(=O)NC(=O)NC(C)C)c1,inactive
14,Cc1oc(=O)oc1CN1CCN(c2cc3c(cc2F)c(=O)c(C(=O)O)c2n3C(C)S2)CC1 (centres undefined),inactive
15,COc1cc(NCc2ccc3nc(N)nc(N)c3c2C)cc(OC)c1OC,inactive
16,Oc1c(Cl)cc(Cl)c2cccnc12,inactive
17,COc1ccc(-c2ccc3cc(C(=O)O)ccc3c2)cc1C12CC3CC(CC(C3)C1)C2,15.8 µM (active)
18,CC(C)(C#N)c1cc(Cn2cncn2)cc(C(C)(C)C#N)c1,inactive
19,CN1CCN(c2c(F)cc3c(=O)c(C(=O)O)cn(CCF)c3c2F)CC1,inactive

row,Compound,Potency
1,NC(=O)c1cccnc1,inactive
2,COc1ncnc(NS(=O)(=O)c2ccc(N)cc2)c1OC,inactive
3,CC[C@H](C)C(=O)O[C@H]1C[C@@H](C)C=C2C=C[C@H](C)[C@H](CC[C@@H]3C[C@@H](O)CC(=O)O3)[C@H]21,inactive
4,CCn1cc(C(=O)O)c(=O)c2cc(F)c(N3CCNCC3)nc21,inactive
5,CNS(=O)(=O)Cc1ccc2[nH]cc(CCN(C)C)c2c1,inactive
6,OC(Cn1cncn1)(Cn1cncn1)c1ccc(F)cc1F,inactive
7,COC(=O)Nc1nc2ccc(C(=O)c3ccccc3)cc2[nH]1,inactive
8,CCOCC(O)COc1ccc(NC(=O)CC[S+](C)C)cc1 (centres undefined),inactive
9,CC(C)(Sc1cc(C(C)(C)C)c(O)c(C(C)(C)C)c1)Sc1cc(C(C)(C)C)c(O)c(C(C)(C)C)c1,inactive
10,N[C@@H](C(=O)N[C@@H]1C(=O)N2C(C(=O)O)=C(Cl)CS[C@H]12)c1ccccc1,inactive
11,CC(=O)Oc1ccccc1C(=O)Nc1ncc([N+](=O)[O-])s1,inactive
12,COC(=O)Nc1nc2ccc(Sc3ccccc3)cc2[nH]1,inactive
13,CN(Cc1cc(Br)cc(Br)c1N)C1CCCCC1,inactive
14,CCCc1nc(C)c2c(=O)[nH]c(-c3cc(S(=O)(=O)N4CCN(CC)CC4)ccc3OCC)nn12,inactive
15,O=NN(CCCl)C(=O)NC1CCCCC1,inactive
16,O=c1cc(O)c(Cl)c[nH]1,inactive
17,S=P(N1CC1)(N1CC1)N1CC1,inactive
18,COc1cnc(NS(=O)(=O)c2ccc(N)cc2)nc1,inactive

# Target: Ubiquitin carboxyl-terminal hydrolase 1 (Homo sapiens) (UniProt O94782)
# Sequence (O94782 whole entry, looked up): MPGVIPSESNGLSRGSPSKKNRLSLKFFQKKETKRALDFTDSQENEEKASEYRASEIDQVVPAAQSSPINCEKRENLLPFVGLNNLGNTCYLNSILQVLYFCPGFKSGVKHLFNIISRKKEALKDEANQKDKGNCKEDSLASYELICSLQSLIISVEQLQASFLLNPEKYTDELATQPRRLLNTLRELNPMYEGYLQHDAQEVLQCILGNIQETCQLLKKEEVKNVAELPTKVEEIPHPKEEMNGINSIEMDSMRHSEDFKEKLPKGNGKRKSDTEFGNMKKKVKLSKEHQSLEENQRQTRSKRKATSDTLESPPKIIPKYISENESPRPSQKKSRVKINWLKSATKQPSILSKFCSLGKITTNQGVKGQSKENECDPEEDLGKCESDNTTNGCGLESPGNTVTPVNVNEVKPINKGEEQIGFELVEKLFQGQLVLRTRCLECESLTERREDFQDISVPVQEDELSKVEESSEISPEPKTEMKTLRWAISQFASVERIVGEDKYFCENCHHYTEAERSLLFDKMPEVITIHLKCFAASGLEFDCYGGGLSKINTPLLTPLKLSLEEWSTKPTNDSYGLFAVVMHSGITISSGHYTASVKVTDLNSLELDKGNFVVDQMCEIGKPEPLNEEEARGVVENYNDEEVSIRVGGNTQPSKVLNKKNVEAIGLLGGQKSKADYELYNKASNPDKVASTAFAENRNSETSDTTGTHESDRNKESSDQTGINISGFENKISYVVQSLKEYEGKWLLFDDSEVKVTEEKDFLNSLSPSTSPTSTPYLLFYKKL
# Test: Inhibitors of USP1/UAF1: Pilot qHTS (AID 504865); further: nearly all actives have a fitted effect of over 35% in size
# Details: purified USP1/UAF1, Ub-rhodamine cleavage fluorescence; series mostly up to 114 µM
# Summary of the method: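 USP1/UAF1 complex at 1 nM preincubated 15 min at room temperature with compound, then Ub-Rho substrate added at 150 nM final. Fluorescence (480/540 nm) read kinetically in 50 mM HEPES pH 7.8, 0.5 mM EDTA, 1 mM TCEP, 0.1 mg/ml BSA, 0.01% Tween-20.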
row,Compound,Potency
1,Cn1nnc2c(C(N)=O)ncn2c1=O,inactive
2,CNC1CCCN(c2c(F)cc3c(=O)c(C(=O)O)cn(C4CC4)c3c2OC)C1 (centres undefined),inactive
3,CC[C@H](NC(C)C)[C@H](O)c1ccc(O)c2[nH]c(=O)ccc12,inactive
4,CC1=NN(c2ccccc2)C(=O)C1,inactive
5,CCCN[C@H]1CCc2nc(N)sc2C1,inactive
6,NC(N)=NC(N)=NCCc1ccccc1,inactive
7,CN1CCN(c2c(F)cc3c(=O)c(C(=O)O)cn4c3c2OCN4C)CC1,inactive
8,CC(C)Cn1cnc2c(N)nc3ccccc3c21,inactive
9,C[C@]12C=CC(=O)C=C1CC[C@@H]1[C@@H]2C(=O)C[C@@]2(C)[C@H]1CC[C@]2(O)C(=O)CO,inactive
10,Nc1nc(N)nc(-c2cc(Cl)ccc2Cl)n1,inactive
11,Cc1cccc(Nc2ccncc2S(=O)(=O)NC(=O)NC(C)C)c1,inactive
12,Oc1c(Cl)cc(Cl)c2cccnc12,inactive
13,COc1ccc(-c2ccc3cc(C(=O)O)ccc3c2)cc1C12CC3CC(CC(C3)C1)C2,79.4 µM (active)
14,CC(C)(C#N)c1cc(Cn2cncn2)cc(C(C)(C)C#N)c1,inactive
15,CN1CCN(c2c(F)cc3c(=O)c(C(=O)O)cn(CCF)c3c2F)CC1,inactive
16,NC(=O)c1cccnc1,inactive

row,Compound,Potency
1,COc1ncnc(NS(=O)(=O)c2ccc(N)cc2)c1OC,inactive
2,CCn1cc(C(=O)O)c(=O)c2cc(F)c(N3CCNCC3)nc21,inactive
3,CNS(=O)(=O)Cc1ccc2[nH]cc(CCN(C)C)c2c1,inactive
4,OC(Cn1cncn1)(Cn1cncn1)c1ccc(F)cc1F,inactive
5,COC(=O)Nc1nc2ccc(C(=O)c3ccccc3)cc2[nH]1,inactive
6,CCOCC(O)COc1ccc(NC(=O)CC[S+](C)C)cc1 (centres undefined),inactive
7,CC(C)(Sc1cc(C(C)(C)C)c(O)c(C(C)(C)C)c1)Sc1cc(C(C)(C)C)c(O)c(C(C)(C)C)c1,inactive
8,N[C@@H](C(=O)N[C@@H]1C(=O)N2C(C(=O)O)=C(Cl)CS[C@H]12)c1ccccc1,inactive
9,CC(=O)Oc1ccccc1C(=O)Nc1ncc([N+](=O)[O-])s1,inactive
10,COC(=O)Nc1nc2ccc(Sc3ccccc3)cc2[nH]1,inactive
11,CN(Cc1cc(Br)cc(Br)c1N)C1CCCCC1,inactive
12,CCCc1nc(C)c2c(=O)[nH]c(-c3cc(S(=O)(=O)N4CCN(CC)CC4)ccc3OCC)nn12,inactive
13,O=NN(CCCl)C(=O)NC1CCCCC1,inactive
14,O=c1cc(O)c(Cl)c[nH]1,inactive
15,S=P(N1CC1)(N1CC1)N1CC1,inactive
16,COc1cnc(NS(=O)(=O)c2ccc(N)cc2)nc1,inactive
